# Measurements: PubChem BioAssay (EPA / NIEHS)
# “And” between values parts separate entries of the source, which are not always exact repeats. Identical values can stand only once. Where a structure was tested more than once in an assay, its records may differ in their call. The source made the active and inactive calls. The calls were made as follows: active = hit-call score of the fitted dose curve at least 0.9, where 1 is the maximum; inactive = score below 0.9.
# Assay: ATG_CMV_CIS: Attagene CIS-FACTORIAL HepG2 Assay for human CMV (Internal Marker) (AID 2282928);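 also: endpoint acts as a background internal control marker rather than a target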
# Details: HepG2 CMV promoter reporter, transcription factor profiling; actives raise or lower the signal
# Experimental: ATG_CIS is a cell-based, multiplexed-readout assay that uses HepG2, a human liver cell line, with measurements taken at 24 hours after chemical dosing in a 24-well plate.ATG_CMV_CIS is one of 52 assay component(s) measured or calculated from the ATG_CIS assay. It is designed to make measurements of mRNA induction, a form of inducible reporter, as detected with fluorescence intensity signals by Reverse transcription polymerase chain reaction (RT-PCR) and Capillary electrophoresis technology.Data from the assay component ATG_CMV_CIS was analyzed into 1 assay endpoint. This assay endpoint, ATG_CMV_CIS, was analyzed with bidirectional fitting relative to DMSO as the negative control and baseline of activity. Using a type of inducible reporter, measures of mRNA for gain or loss-of-signal activity can be used to understand the background control at the transcription factor-level as they relate to the gene . Furthermore, this assay endpoint can be referred to as a secondary readout, because this assay has produced multiple assay endpoints where this one serves a background control function. To generalize the intended target to other relatable targets, this assay endpoint is annotated to the background measurement intended target family, where the subfamily is internal marker.
# Human liver HepG2 cells are transiently transfected with multiple reporter transcription units (MRTUs) in 6-well plates using FuGene 6 reagent (Roche; 3 ml FuGene/1 mg DNA). The MRTU constructs are regulated by a cis-regulating element (promoter). […] A major difference between the CIS and TRANS system is that in CIS activities of endogenous TFs are measured, whereas the TRANS assay evaluates changes in activities of exogenous, chimeric NR-Gal4 proteins. […] At the end of 24 hour incubation, total RNA was isolated using TriZol reagent (Invitrogen). The isolated RNA is then reverse-transcribed using oligo(dT) primer and Mo-MLV reverse transcriptase (Invitrogen) with DNAse I (Ambion) treatment for 30 min. The one-tenth of the produced cDNA was amplified by PCR using Taq DNA polymerase (Invitrogen) and two reporter sequence-specific primers. The PCR products were fluorescently labeled by primer extension with 6-arboxyfluorescein (6-FAM) 5'-labeled reporter sequence-specific primer (2 min at 95 C, 20 s at 68 C and 10 min at 72 C) and these products were digested with 5U of HpaI (New England Biolabs) for 2h at 37 C. The fragments were purified using Qiaquick PCR columns (Qiagen), analyzed on an ABI 3130xL genetic analyzer (Applied Biosystems) with peak positions identified by using a set of X-rhodamine (ROX)-labeled MapMarker1000 molecular weight standards (BioVentures). The raw capillary electrophoresis data was processed using Attagraph software (Attagene).
Structure (SMILES),AC50,outcome
CC(=O)S[C@@H]1CC2=CC(=O)CC[C@]2(C)[C@H]2CC[C@@]3(C)[C@@H](CC[C@@]34CCC(=O)O4)[C@H]12,26.1 µM (active) and 3.77 µM (active) and 12.1 µM (active),inactive
O=C(Nc1ccc([N+](=O)[O-])cc1Cl)c1cc(Cl)ccc1O,1.16 µM (active),–
O=C(O)c1ccccc1,–,inactive
CN(C)C(=O)Nc1ccc(Cl)c(Cl)c1,79.1 µM (active),inactive
C=CCOC(Cn1ccnc1)c1ccc(Cl)cc1Cl (stereo unspecified),33 µM (active),–
O=C(O)C1(C(=O)Nc2ccc(Cl)cc2Cl)CC1,–,inactive
CCCCOCCOCCOCc1cc2c(cc1CCC)OCO2,24.3 µM (active),–
CCOC(=O)C(C)Oc1ccc(Oc2nc3ccc(Cl)cc3o2)cc1 (stereo unspecified),–,inactive
COC(=O)c1ccccc1C(=O)O,–,inactive
C#C[C@]1(O)CC[C@H]2[C@@H]3CCC4=CC(=O)CC[C@@H]4[C@H]3CC[C@@]21CC,–,inactive
COc1c(Cl)ccc(Cl)c1C(=O)O,–,inactive
CSC(=O)c1cccc2nnsc12,–,inactive
CCCOC(=O)NCCCN(C)C,–,inactive
COc1nc(C)nc(NC(=O)NS(=O)(=O)c2ccccc2OCCCl)n1,–,inactive
COC(=O)c1cccc(C)c1S(=O)(=O)NC(=O)Nc1nc(OCC(F)(F)F)nc(N(C)C)n1,–,inactive
C#CCOC(=O)[C@@H](C)Oc1ccc(Oc2ncc(Cl)cc2F)cc1,–,inactive
CCCOC(=O)c1ccc(C(=O)OCCC)nc1,–,inactive

Structure (SMILES),AC50,outcome
COC(=O)c1c(Cl)nn(C)c1S(=O)(=O)NC(=O)Nc1nc(OC)cc(OC)n1,–,inactive
CCC(C)OC(=O)N1CCCCC1CCO (stereo unspecified),–,inactive
CC(C)(c1ccc(O)cc1)c1ccc(O)cc1,50 µM (active) [middle of 6 runs],inactive
CCCCC(CC)COC(=O)c1ccccc1C(=O)O (stereo unspecified),–,inactive
CCCCOC(=O)C(C)Oc1ccc(Oc2ccc(C(F)(F)F)cn2)cc1 (stereo unspecified),–,inactive
S=C(S)NCCNC(=S)S.[Mn+2].[S-]C([S-])=NCCN=C([S-])[S-].[Zn+2],231 nM (active) and 1.21 µM (active) and 343 nM (active),inactive
CC(=O)[C@H]1CC[C@H]2[C@@H]3CCC4=CC(=O)CC[C@]4(C)[C@H]3CC[C@]12C,160 µM (active),inactive
CCOC(=O)COc1cc(-n2ncc(C(F)(F)F)c(C)c2=O)c(F)cc1Cl,–,inactive
CCN(Cc1c(F)cccc1Cl)c1c([N+](=O)[O-])cc(C(F)(F)F)cc1[N+](=O)[O-],10.6 µM (active),–
CCNc1nc(N)nc(Cl)n1,–,inactive
CCOC(=O)c1ccc(O)cc1,–,inactive
S=C([S-])NCCNC(=S)[S-].[Mn+2],–,inactive
O=C(c1ccccc1)C1CCCCC1,–,inactive
COC(=O)c1ccc(CNS(C)(=O)=O)cc1S(=O)(=O)NC(=O)Nc1nc(OC)cc(OC)n1,–,inactive
CC(C)CCCCCCc1ccc(O)cc1,13.1 µM (active) and 17.4 µM (active),inactive
O=C(c1ccc(O)cc1O)c1ccc(O)cc1O,80.5 µM (active) [middle of 4 runs],–
N#CSCSc1nc2ccccc2s1,2.95 µM (active),inactive
